The full data set covers some 7,900 targets. This sample favours those with a hit. About 0.6% of all pairs of compound and target were hits. Unmarked numbers belong to inactive results.
Legend:
Assay in all cases: log2 fold change, soluble protein after heating vs DMSO (PISA); higher = thermal stabilisation; K562 cells, 10 uM, 30 min; active = over 0.2 and 3.5 SD of the protein, either way, in both replicates (recomputed)
[1] = compound: C1=CC=C(C=C1)[C@H](COC2=CC3=C(C=C2)NC(=O)N3)NC(=O)C4=CC=CN(C4=O)CC5=CC(=C(C=C5)F)F
Method in brief: (§1)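 Aliquots of K562 cells (2×10^6 cells/mL) treated with 10 μM compound for 30 min were heated for 3 min over 48°C-58°C. After pooling and extraction in PBS with 0.5% NP-40 at 4°C, soluble protein from a 21,000xg, 90 min spin was quantified by TMTpro 16plex LC-MS/MS with channel sums equalised. Thermal stability is expressed against control samples, from duplicates, as a log2 fold change.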

[2] = compound: CC1=C(SC2=C1C(=N[C@H](C3=NN=C(N32)C)CC(=O)N)C4=CC=C(C=C4)Cl)C
Method in brief: as §1

[3] = compound: CC1=C2C(=CC=C1)N=C(N(C2=O)C3=CC=CC=C3C)CN4C=NC5=C(N=CN=C54)N
Method in brief: as §1

[4] = compound: Cc1sc2c(c1C)C(c1ccc(Cl)cc1)=N[C@@H](CC(=O)OC(C)(C)C)c1nnc(C)n1-2
Method in brief: as §1

[5] = compound: c1ccc([C@@H]2C[C@H]2NC2CCNCC2)cc1
Method in brief: as §1

Sequence of UniProt Q15121 (Q15121 whole entry, looked up): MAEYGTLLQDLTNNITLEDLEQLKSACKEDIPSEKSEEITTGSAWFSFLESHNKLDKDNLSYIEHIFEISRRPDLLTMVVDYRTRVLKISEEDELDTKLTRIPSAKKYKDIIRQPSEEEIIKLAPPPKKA
Sequence of UniProt P28340 (P28340 whole entry, looked up): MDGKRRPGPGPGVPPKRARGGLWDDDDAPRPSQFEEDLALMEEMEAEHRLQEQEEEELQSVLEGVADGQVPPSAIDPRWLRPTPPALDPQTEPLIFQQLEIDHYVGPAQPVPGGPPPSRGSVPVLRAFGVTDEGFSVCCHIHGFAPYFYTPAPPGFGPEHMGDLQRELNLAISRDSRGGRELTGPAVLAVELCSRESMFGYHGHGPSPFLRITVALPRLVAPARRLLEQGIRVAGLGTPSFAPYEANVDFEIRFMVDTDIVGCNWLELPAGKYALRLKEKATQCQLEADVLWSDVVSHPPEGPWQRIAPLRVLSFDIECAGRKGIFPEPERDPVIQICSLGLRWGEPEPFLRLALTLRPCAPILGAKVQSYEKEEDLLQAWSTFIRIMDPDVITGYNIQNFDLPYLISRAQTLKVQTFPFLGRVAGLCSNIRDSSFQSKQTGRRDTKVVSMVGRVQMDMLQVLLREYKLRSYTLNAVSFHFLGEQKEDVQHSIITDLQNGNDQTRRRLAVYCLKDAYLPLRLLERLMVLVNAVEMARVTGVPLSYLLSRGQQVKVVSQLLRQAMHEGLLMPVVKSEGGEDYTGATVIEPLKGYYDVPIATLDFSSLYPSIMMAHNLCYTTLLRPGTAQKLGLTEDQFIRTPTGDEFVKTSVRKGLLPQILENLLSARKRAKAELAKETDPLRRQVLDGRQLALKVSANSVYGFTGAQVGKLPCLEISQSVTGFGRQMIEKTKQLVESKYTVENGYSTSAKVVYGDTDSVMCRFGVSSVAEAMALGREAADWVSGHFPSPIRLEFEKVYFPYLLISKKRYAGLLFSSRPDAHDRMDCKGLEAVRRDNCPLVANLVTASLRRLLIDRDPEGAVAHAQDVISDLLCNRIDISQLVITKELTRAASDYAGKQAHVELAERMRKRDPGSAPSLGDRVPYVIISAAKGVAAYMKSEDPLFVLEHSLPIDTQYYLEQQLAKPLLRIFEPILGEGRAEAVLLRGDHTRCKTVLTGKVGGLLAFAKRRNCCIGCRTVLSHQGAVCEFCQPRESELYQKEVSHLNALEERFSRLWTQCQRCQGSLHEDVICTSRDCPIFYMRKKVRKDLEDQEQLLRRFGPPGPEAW
Sequence of UniProt P62191 (P62191 whole entry, looked up): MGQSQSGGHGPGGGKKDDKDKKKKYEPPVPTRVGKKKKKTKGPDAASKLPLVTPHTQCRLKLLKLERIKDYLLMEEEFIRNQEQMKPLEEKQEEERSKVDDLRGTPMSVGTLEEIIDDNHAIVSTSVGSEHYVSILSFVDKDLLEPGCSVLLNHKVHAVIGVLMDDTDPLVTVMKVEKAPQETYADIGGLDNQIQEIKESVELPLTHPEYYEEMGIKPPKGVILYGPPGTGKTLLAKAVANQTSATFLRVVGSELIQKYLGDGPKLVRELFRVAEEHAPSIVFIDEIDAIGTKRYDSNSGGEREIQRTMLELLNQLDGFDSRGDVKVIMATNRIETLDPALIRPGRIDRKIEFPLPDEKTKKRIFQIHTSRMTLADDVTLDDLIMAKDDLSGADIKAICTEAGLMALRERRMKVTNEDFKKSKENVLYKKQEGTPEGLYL
Sequence of UniProt Q9UMR5 (Q9UMR5 whole entry, looked up): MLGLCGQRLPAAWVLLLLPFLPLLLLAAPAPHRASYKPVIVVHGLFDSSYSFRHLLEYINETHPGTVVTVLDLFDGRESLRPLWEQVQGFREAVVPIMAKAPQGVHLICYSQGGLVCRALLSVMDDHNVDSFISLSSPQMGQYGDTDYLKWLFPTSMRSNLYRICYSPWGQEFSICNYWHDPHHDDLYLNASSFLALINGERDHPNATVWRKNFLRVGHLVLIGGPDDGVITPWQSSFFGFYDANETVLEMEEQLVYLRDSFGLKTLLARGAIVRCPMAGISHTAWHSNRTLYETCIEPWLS
Sequence of UniProt P29590 (P29590 whole entry, looked up): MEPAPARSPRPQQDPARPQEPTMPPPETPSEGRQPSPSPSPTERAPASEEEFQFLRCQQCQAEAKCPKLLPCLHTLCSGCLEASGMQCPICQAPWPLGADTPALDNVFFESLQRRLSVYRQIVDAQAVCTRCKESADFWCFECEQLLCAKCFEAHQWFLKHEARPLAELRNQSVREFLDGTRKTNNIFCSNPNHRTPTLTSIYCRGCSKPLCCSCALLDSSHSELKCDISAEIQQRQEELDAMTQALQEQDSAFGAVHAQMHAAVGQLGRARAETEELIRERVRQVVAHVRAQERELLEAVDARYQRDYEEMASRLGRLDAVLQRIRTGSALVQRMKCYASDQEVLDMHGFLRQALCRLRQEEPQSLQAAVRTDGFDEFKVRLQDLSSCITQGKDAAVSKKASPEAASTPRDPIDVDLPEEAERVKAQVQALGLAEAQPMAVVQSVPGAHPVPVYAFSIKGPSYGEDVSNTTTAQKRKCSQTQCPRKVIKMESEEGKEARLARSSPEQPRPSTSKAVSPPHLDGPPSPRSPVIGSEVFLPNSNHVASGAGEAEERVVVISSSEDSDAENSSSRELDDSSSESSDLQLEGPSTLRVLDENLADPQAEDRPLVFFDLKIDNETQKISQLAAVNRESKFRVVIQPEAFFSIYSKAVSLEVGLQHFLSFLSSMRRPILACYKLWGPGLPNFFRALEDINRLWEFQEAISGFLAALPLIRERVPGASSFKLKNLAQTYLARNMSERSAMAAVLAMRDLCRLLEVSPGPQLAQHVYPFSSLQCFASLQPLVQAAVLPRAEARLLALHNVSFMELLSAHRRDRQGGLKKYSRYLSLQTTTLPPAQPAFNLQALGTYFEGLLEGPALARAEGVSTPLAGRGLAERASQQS
Sequence of UniProt Q9UHX1 (Q9UHX1 whole entry, looked up): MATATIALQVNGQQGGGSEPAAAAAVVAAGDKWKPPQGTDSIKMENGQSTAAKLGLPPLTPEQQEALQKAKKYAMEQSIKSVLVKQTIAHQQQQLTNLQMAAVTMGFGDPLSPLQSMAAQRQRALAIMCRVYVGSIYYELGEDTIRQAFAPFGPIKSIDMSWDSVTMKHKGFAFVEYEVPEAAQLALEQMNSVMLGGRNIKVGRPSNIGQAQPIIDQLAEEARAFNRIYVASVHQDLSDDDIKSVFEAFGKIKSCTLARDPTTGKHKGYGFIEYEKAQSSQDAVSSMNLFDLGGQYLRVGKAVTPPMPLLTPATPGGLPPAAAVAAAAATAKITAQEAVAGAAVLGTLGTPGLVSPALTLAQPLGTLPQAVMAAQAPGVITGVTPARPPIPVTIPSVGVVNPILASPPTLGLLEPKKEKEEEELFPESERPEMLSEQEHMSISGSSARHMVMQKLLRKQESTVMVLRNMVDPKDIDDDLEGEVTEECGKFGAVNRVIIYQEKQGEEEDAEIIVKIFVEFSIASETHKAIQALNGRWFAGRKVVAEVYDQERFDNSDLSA
Sequence of UniProt Q8WWY3 (Q8WWY3 whole entry, looked up): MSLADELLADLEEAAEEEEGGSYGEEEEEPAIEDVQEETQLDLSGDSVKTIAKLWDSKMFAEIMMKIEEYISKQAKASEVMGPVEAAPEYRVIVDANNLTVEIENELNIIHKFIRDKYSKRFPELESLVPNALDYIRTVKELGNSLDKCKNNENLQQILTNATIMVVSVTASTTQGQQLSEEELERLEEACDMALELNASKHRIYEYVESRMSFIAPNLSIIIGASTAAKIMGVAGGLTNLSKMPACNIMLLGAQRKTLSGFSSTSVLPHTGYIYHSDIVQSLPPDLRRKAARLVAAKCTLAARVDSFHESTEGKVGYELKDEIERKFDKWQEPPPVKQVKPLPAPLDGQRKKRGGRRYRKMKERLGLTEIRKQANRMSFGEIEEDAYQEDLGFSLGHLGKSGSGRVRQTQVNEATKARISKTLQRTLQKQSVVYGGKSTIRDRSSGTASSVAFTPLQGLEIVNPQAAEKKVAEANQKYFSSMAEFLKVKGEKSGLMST
Sequence of UniProt Q5JVF3 (Q5JVF3 whole entry, looked up): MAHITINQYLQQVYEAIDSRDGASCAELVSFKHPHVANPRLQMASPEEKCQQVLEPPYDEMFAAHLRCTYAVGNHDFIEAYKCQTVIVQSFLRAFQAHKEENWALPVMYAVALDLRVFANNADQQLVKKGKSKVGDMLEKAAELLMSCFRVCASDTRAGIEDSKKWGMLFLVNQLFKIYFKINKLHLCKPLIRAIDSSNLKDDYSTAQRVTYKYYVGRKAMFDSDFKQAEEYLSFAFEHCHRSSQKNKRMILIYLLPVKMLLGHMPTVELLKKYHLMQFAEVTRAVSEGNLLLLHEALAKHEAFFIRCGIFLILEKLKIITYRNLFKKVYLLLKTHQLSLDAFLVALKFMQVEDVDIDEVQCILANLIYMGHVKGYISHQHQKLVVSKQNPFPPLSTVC

Target	log2 fold change [1]	log2 fold change [2]	log2 fold change [3]	log2 fold change [4]	log2 fold change [5]
PLBD1 (UniProt Q6P4A8)	0.005	-0.011	-0.018	-0.006	0.013
PRMT3 (UniProt O60678)	-0.1	0.077	0.024	-0.013	0.001
PLCG1 isoform 2 (UniProt P19174)	-0.059	0.038	0.033	0.063	-0.028
PPIL4 (UniProt Q8WUA2)	0.012	-0.022	0.036	0.039	0.016
POLR2I (UniProt P36954)	0.063	0.104	-0.163	0.194	-0.035
PSMB6 (UniProt P28072)	0.023	-0.057	-0.015	0.019	0.081
POLR1A (UniProt O95602)	0.049	-0.043	-0.044	0.096	-0.015
PIKFYVE (UniProt Q9Y2I7)	-0.077	0.106	0.111	0.068	-0.009
PDCD2L (UniProt Q9BRP1)	-0.031	0.055	0.109	0.021	0.091
PKN2 (UniProt Q16513)	-0.075	0.103	0.066	0.029	0.044
PGM3 isoform 4 (UniProt O95394)	-0.082	0.039	0.066	0.012	-0.088
PPT2 isoform 3 (UniProt Q9UMR5)	0.015	-0.062	-0.011	-0.053	0.03
PRPF38B (UniProt Q5VTL8)	0.038	0.066	0.052	0.056	0.032
PTPA (UniProt A6PVN8)	0.011	0.011	0.001	-0.015	0.148
PDCD6IP (UniProt Q8WUM4)	-0.131	0.05	0.119	-0.029	-0.04
PRIM1 (UniProt P49642)	-0.149	-0.033	0.053	0.033	0.01
POLD1 (UniProt P28340)	0.017	0.019	0.094	0.048	0
PRUNE1 (UniProt Q86TP1)	-0.025	-0.002	0.023	0	-0.007
PARP1 (UniProt P09874)	-0.098	0.027	0.182	-0.069	-0.101
PNPLA4 (UniProt P41247)	0.068	0.158	0.042	0.099	0.178
PRKCG (UniProt P05129)	-0.216	-0.025	0.033	-0.017	0.077
PRKCA (UniProt P17252)	-0.035	0.124	0.14	0.002	-0.038
PEF1 (UniProt Q9UBV8)	0.01	0.185	0.047	-0.178	-0.014
PSMC1 (UniProt P62191)	0.047	-0.09	-0.002	0	0
PELO (UniProt Q9BRX2)	-0.037	0.116	0.103	0.064	-0.049
PSPC1 (UniProt Q8WXF1)	-0.023	-0.029	0.038	-0.032	0.015
PRKCQ (UniProt Q04759)	-0.064	0.069	0.104	0.033	0

Target	log2 fold change [1]	log2 fold change [2]	log2 fold change [3]	log2 fold change [4]	log2 fold change [5]
PCID2 (UniProt Q5JVF3)	-0.18	0.057	0.159	0.033	-0.071
PRKAR2B (UniProt P31323)	-0.065	-0.012	-0.06	-0.024	0.007
RAB11FIP1 (UniProt Q6WKZ4)	0.041	0.071	0.086	-0.006	0.046
PHKA2 (UniProt P46019)	-0.018	-0.003	0.053	0.023	0.024
PRKCE (UniProt Q02156)	-0.065	0.033	0.071	0.018	0
PELP1 (UniProt Q8IZL8)	0	0.006	-0.028	-0.044	-0.013
PRKAA1 isoform 2 (UniProt Q13131)	0.001	0.085	0.024	0.004	0.019
PEA15 isoform 2 (UniProt Q15121)	-0.014	0.1	0.116	-0.063	-0.015
PTDSS1 (UniProt P48651)	-0.027	-0.072	-0.115	0.042	0.017
PARG (UniProt Q86W56)	-0.043	-0.013	0.018	-0.009	-0.075
PITRM1 isoform 2 (UniProt Q5JRX3)	0.064	-0.08	0.048	-0.083	0
PRPF31 (UniProt Q8WWY3)	-0.07	0.028	0.174	-0.087	0.005
PDE4A (UniProt P27815)	-0.11	0.128	0.102	-0.112	0.201
PGGHG (UniProt Q32M88)	-0.052	-0.09	-0.088	-0.084	0.213
PSMB4 (UniProt P28070)	0.024	-0.037	-0.038	-0.009	0.03
PSMC5 (UniProt P62195)	0.017	-0.087	-0.045	0.006	0.01
PUF60 (UniProt Q9UHX1)	0.031	0.033	0.081	-0.036	0.007
PCK2 (UniProt Q16822)	0.051	0.038	0.057	0.008	-0.038
PCBP2 isoform 3 (UniProt Q15366)	-0.051	0.016	0.055	-0.029	0.005
PSMD2 (UniProt Q13200)	0.026	-0.097	-0.059	0.008	0.016
PML (UniProt P29590)	-0.008	-0.054	0.002	-0.005	0.001
PCBP2 (UniProt F8VRH0)	-0.033	-0.18	-0.013	0.085	0.026
PIK3CB (UniProt P42338)	-0.068	0.014	0.213 (active)	-0.01	0.005
PHLDB1 isoform 2 (UniProt Q86UU1)	-0.006	0.073	0.081	0.008	0.002
PRPF38A (UniProt Q8NAV1)	0.014	-0.011	0.024	0.007	0.015
PRKAR1A (UniProt P10644)	0.213	-0.019	0.119	0.041	-0.008
